Results from PubChem BioAssay AID434970 (Sanford-Burnham Center for Chemical Genomics, 2010).
The whole screen tested about 11,000 compounds, of which about 310 (2.8%) were called active. No stated cut-off is given here; in the data, active means activity change below about -85%; inactive means the rest. For the sample, actives were picked, then their nearest neighbours and some compounds at random.

Each compound was assayed on intestinal alkaline phosphatase [Mus musculus] (assay: activators of mouse IAP, confirmation, biochemical, luminescence, single concentration (AID 434970)). Details: purified mouse IAP, CDP-Star luminescence, 30 min, at 10 µM; activation factor: measured here: IAP activation factor, stronger effect = higher value; activity change, negative = activation: stronger effect = lower value.
With `Cc1ccc(CC(NC(=O)C2CCCCC2)C(=O)O)cc1` (centres undefined) the activation factor was 1.07 and the activity change, negative = activation was -6.55% (inactive).
In the case of `O=C(Nc1ccc(S(=O)(=O)N2CCOCC2)cc1)C1CCCCC1`, the activation factor is reported as 0.984 and the activity change, negative = activation is reported as 1.6% (inactive).
In the case of `CCOC(=O)c1sc(NC(=O)Nc2cccc(Cl)c2)cc1C`, the activation factor is reported as 1.83 and the activity change, negative = activation is reported as -82.6% (inactive).
`COc1cccc(NC(=O)Nc2cc(NC(=O)Nc3cccc(OC)c3)c(C)nc2C)c1` was tested, and the activation factor was 1.65 and the activity change, negative = activation was -65.3% (inactive).
With `O=C(CCc1nc2ccccc2c(=O)[nH]1)NC1CCN(Cc2ccccc2)CC1` the activation factor was 0.905 and the activity change, negative = activation was 9.55% (inactive).
In the case of `COc1ccc(NC(=O)Nc2ccc3c(c2)C(=O)N([C@H](C)CO)C[C@H](C)[C@@H](CN(C)C(=O)NC2CCCCC2)O3)cc1`, the activation factor is reported as 1.64 and the activity change, negative = activation is reported as -64% (inactive).
With `Cc1ccc(S(=O)(=O)N(C)C[C@H]2Oc3c(NC(=O)Nc4cccc5ccccc45)cccc3C(=O)N([C@@H](C)CO)C[C@@H]2C)cc1` the activation factor was 3.14 and the activity change, negative = activation was -214% (active).
In the case of `C#CCOCCOCCOCCNc1nc(N2CCN(C(=O)CCCCCCCCCCNC(=O)[C@H](CO)n3cc(CCCSC)nn3)CC2)nc(N2CCN(C(=O)CCCCCCCCCCNC(=O)[C@H](CCCCN)n3cc(C[C@@H](C)CC)nn3)CC2)n1`, the activation factor is reported as 2.83 and the activity change, negative = activation is reported as -183% (active).
For `O=C(Nc1cccc(Cl)c1)NC1CCN(C2CCCCC2)C1` (centres undefined), the activation factor was 1.85 and the activity change, negative = activation was -84.9% (inactive).
`CCc1cc(Cn2nc(-c3ccccc3)cc2C(=O)NCc2cccs2)on1` was tested, and the activation factor was 1.89 and the activity change, negative = activation was -88.9% (inactive).
With `Cc1ccccc1NC(=O)NCCCN1CCN(c2ccccc2)CC1` the activation factor was 1.27 and the activity change, negative = activation was -27.2% (inactive).
In the case of `Cc1ccc(CNC(=O)COC(=O)c2c(C)noc2C)cc1`, the activation factor is reported as 0.891 and the activity change, negative = activation is reported as 10.9% (inactive).
With `CCCc1n[nH]c2c1/C(=N\O)CCC2` the activation factor was 1.05 and the activity change, negative = activation was -5.35% (inactive).
With `Cc1ccccc1NC(=S)NC(NC(=O)COc1ccccc1)C(Cl)(Cl)Cl` (centres undefined) the activation factor was 1.73 and the activity change, negative = activation was -73% (inactive).
For `CCn1c2ccccc2c2cc(NC(=O)C3CCN(S(=O)(=O)c4cccs4)CC3)ccc21`, the activation factor was 1.53 and the activity change, negative = activation was -52.7% (inactive).
For `COc1cccc(NC(=O)Nc2ccc3c(c2)N(C)C(=O)CS3)c1`, the activation factor was 0.986 and the activity change, negative = activation was 1.5% (inactive).
In the case of `[N-]=[N+]=CC(=O)CCCN1C(=O)c2ccccc2C1=O`, the activation factor is reported as 1.09 and the activity change, negative = activation is reported as -9.05% (inactive).
In the case of `Cc1cnc(-c2nnc(N(C)C(=O)C3CCOC3)s2)cn1` (centres undefined), the activation factor is reported as 0.996 and the activity change, negative = activation is reported as 0.45% (inactive).
In the case of `Cc1nnc(SCCC(C)C)[nH]c1=O`, the activation factor is reported as 1.13 and the activity change, negative = activation is reported as -12.6% (inactive).
In the case of `O=C(NCc1ccccc1)NC1(C(=O)N2CCCC2)CCCCC1`, the activation factor is reported as 0.94 and the activity change, negative = activation is reported as 6% (inactive).
With `Cc1nn(Cc2ccc(Cl)c(Cl)c2)c(C)c1NC(=O)c1cn(-c2ccccc2)nc1-c1ccccc1` the activation factor was 2.62 and the activity change, negative = activation was -162% (active).
With `Cc1cc2nc(C)n(CCCNC(=O)Nc3cccc4ccccc34)c2cc1C` the activation factor was 2.18 and the activity change, negative = activation was -118% (active).
With `C#CCOCCOCCOCCNc1nc(N2CCN(C(=O)CCCCCCCCCCNC(=O)[C@H]([C@@H](C)CC)n3cc(CCCCCN)nn3)CC2)nc(N2CCN(C(=O)CCCCCCCCCCNC(=O)[C@H]([C@@H](C)CC)n3cc(CCCCN=C(N)N)nn3)CC2)n1` the activation factor was 15.6 and the activity change, negative = activation was -1460% (active).
`CCN(CC)S(=O)(=O)c1cccc(NC(=O)c2cc3ccccc3o2)c1` was tested, and the activation factor was 0.883 and the activity change, negative = activation was 11.7% (inactive).
With `Cc1noc(C)c1S(=O)(=O)Nc1ccc(C(=O)NC2CCCCCC2)cc1` the activation factor was 1.07 and the activity change, negative = activation was -7.15% (inactive).
`CN(C)C(=O)CCc1ccc2c3c([nH]c2c1)[C@]1(C)[C@@H](C(=O)N2CCOCC2)C[C@H](CC(=O)NCCc2ccccn2)C(=O)N1CC3` was tested, and the activation factor was 1.02 and the activity change, negative = activation was -2.25% (inactive).
For `Cc1ccc(C2CC(=O)Oc3cc(C)cc(C)c32)cc1` (centres undefined), the activation factor was 1.06 and the activity change, negative = activation was -5.5% (inactive).
In the case of `Cc1ccc(-c2noc(CN3CCC(C(N)=O)CC3)n2)cc1`, the activation factor is reported as 0.997 and the activity change, negative = activation is reported as 0.25% (inactive).
For `CC[C@]12c3[nH]c4cc(CCC(=O)N(C)C)ccc4c3CCN1C(=O)[C@@H](CC(=O)NCCCN(C)C)C[C@@H]2C(=O)N1CCN(C(=O)C2CC2)CC1`, the activation factor was 1.05 and the activity change, negative = activation was -4.6% (inactive).
For `O=C(O)CCSc1nc(C(F)(F)F)cc(=O)n1-c1ccccc1`, the activation factor was 1.01 and the activity change, negative = activation was -1% (inactive).
For `CN1CCN(C(CNS(=O)(=O)c2ccc(F)cc2)c2cccnc2)CC1` (centres undefined), the activation factor was 1.1 and the activity change, negative = activation was -10.1% (inactive).
In the case of `O=C(Cn1cc(C(=O)C2CC2)c2ccccc21)NCC1CCCO1` (centres undefined), the activation factor is reported as 0.944 and the activity change, negative = activation is reported as 5.6% (inactive).
